# High-throughput results deposited in PubChem BioAssay by National Center for Advancing Translational Sciences (NCATS).
# In the library only some 7.5% were active in any assay of this set; here they are far more common.
# KinaseGlo FLuc = blocks Kinase-Glo luciferase, a counter-screen artifact; Q27757; Kinase-Glo luciferase, ATP luminescence, 8 min; Potency, µM (highest dose often 38.3 µM), for the others: at the top dose activity change, negative = inhibition, actives largely listed as inhibitors; 200,000 tested, 0.28% active; AID 1379; further: on the % scale 0 is the no-effect control and ±100 the full control effect; nearly all actives have a fitted effect of over 60% in size
#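 Recombinant Kinase-Glo luciferase, 10 uM ATP (linear range), luciferin; imidazole pH 7.2 / KCl / MgCl2 / Tween / BSA buffer; 8 min RT; luminescence.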
# ELG1 genotox = genotoxicity induction in ELG1-luciferase HEK293T cells | HEK293T ELG1-luciferase reporter, luminescence, 16 h | Potency, µM (highest dose often 46 µM), without a hit: at the top dose activity change, positive = activation, actives largely listed as activators | 330,000 tested, 1.3% active | AID 504466; further: % of control where 0% means no effect; nearly all actives have a fitted effect of over 60% in size
#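 After overnight (16 hr) compound treatment at 37 °C, ELG1-luciferase HEK293T cells were lysed with ONE-Glo; luminescence quantified 30 min later at room temperature.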
# Rab9 prom act = activators of Rab9 promoter; Huh7 Rab9 promoter-luciferase reporter, luminescence, 24 h; Potency, µM (top dose mostly 9.22 µM), without a hit: at the highest dose activation, negative = inhibition, hits mostly activators; 320,000 tested, 2.8% active; AID 485297; further: % of control where 0% means no effect; nearly all actives have a fitted effect of over 60% in size
#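 Luminescence read-out: Huh7 cells stably expressing Rab9-luciferase, treated 24 h with compound at 37 °C, then lysed with luciferase reagent for 10 min at ambient before reading.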
# SMN2 splice enh = SMN2 splice variant enhancement; HEK293 SMN2-luciferase splicing reporter, luminescence, 30-36 h; Potency, µM (titrated, usually from 46.1 µM), for the others: at the top dose activity change, positive = activation, usual class: activators; 210,000 tested, 2.8% active; AID 1458; further: % of control where 0% means no effect; nearly all actives have a fitted effect of over 55% in size
#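 HEK293 cells carry an SMN2 minigene-luciferase reporter in which exon 7 inclusion puts luciferase in frame. Cells were seeded at 2000 cells/well, attached for 10-12 hours, then exposed to compounds for 30-36 hours at 37C before ONE-Glo luminescence.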
# FLuc modulator = inhibits or activates purified firefly luciferase, miR-21 counter-screen. P08659. purified FLuc, Km substrates, luminescence inhibition. Potency, µM (top dose mostly 57.5 µM), for the others: at the highest dose activity change, negative = inhibition, hits mostly inhibitors. 360,000 tested, 6.9% active. AID 588342;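 further: plate controls were vehicle for no effect and reference inhibitor for full effect; nearly all actives have a fitted effect of over 55% in size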
# Target sequence (P08659 whole entry, looked up): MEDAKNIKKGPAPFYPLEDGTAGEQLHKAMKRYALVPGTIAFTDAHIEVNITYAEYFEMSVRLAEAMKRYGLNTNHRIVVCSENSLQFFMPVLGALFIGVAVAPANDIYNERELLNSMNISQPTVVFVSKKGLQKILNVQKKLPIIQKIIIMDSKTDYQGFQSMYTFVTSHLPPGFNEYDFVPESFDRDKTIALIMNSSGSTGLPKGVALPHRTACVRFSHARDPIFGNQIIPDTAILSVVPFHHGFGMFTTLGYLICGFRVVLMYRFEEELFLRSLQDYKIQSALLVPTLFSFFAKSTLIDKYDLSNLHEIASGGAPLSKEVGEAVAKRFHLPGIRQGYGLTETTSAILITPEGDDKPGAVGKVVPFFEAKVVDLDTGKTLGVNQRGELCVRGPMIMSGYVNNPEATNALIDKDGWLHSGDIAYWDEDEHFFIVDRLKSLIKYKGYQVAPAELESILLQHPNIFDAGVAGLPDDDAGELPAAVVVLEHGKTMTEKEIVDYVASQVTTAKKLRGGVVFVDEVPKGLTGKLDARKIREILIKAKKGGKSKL
#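 Purified P. pyralis luciferase, 10 nM final, with Km-level 10 uM D-luciferin and 10 uM ATP in 50 mM Tris acetate pH 7.5, 10 mM Mg acetate, 0.01% Tween-20, 0.05% BSA; 6-point qHTS titration about 60 µM downward; luminescence read.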
# NPC1 promoter act = activates the NPC1 promoter; AID 485313; Huh7 NPC1 promoter luciferase reporter, 24 h; 320,000 tested, 2.4% active; Potency, µM (series often up to 9.22 µM), for inactives: at the highest dose activation, usual class: activators; further: % of control where 0% means no effect; nearly all actives have a fitted effect of over 60% in size
#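 Huh7 reporter cells (NPC1 promoter driving luciferase) are dosed with compound for 24 h at 37 °C, 5% CO2; luciferase detection reagent is then added and luminescence measured after 10 min at ambient temperature.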
# An asterisk follows results filed as active; ? = inconclusive; . = no result given; [ ] = dose if it differs, or a comment. The call rests on the fitted dose curve; in most records, active means well fitted curve in the direction sought with a large enough effect; inconclusive means small, poorly fitted or top-dose-only effect, or another doubt; inactive means no such curve, though single readings can be large; an effect the other way counts as inactive or inconclusive. Potency means the concentration at half of the fitted maximal effect.
SMILES,KinaseGlo FLuc,ELG1 genotox,Rab9 prom act,SMN2 splice enh,FLuc modulator,NPC1 promoter act
CCOC(=O)c1c(C)[nH]c(N=Nc2cc(C(=O)O)cc(C(=O)O)c2)c1C,.,2%,8%,.,17µM*,-2%
CCC1(C)N=C(c2ccc3c(c2)OCO3)CC(c2ccccc2O)N1 (stereo unspecified),?,10%,?,?,7.6µM*,11%
O=C(Nc1ccc(Cl)c(Cl)c1)c1ccc(Cl)c(Cl)c1,.,12%,3.5µM*,.,12µM*,3.5µM*
Cc1cnc(CNC(=O)C2CCC(=O)N(CCc3cccc(F)c3)C2)[nH]1 (stereo unspecified),.,3%,-1%,.,4%,-12%
COc1cccc(NC(=O)CSc2nnnn2C2CCCCC2)c1,.,0%,0%,.,-5%,-3%
O=C(Nc1ccc(Cl)cc1)Nc1ccon1,.,3%,6%,.,?,-22%
Cc1ccc2oc(C(=O)NCCCN3CCOCC3)c(C)c2c1,.,18µM*,4µM*,.,13µM*,3.2µM*
O=C(c1cc(-c2ccc(F)cc2)on1)N1CCCCCC1,.,?,1.4µM*,.,5.4µM*,0.89µM*
O=C(O)/C=C/c1cnn(-c2ccccc2)c1,-9%,-4%,0.45µM*,2µM*,1.5µM*,?
O=C(Cc1nc2ccccc2[nH]1)c1ccc(Br)cc1,-2%,9%,?,?,21µM*,29%
Cc1ccc(N2C(S)=C(C#N)C(=O)NC2c2cccs2)cc1 (stereo unspecified),0%,-1%,1%,4.5µM*,-16%,0%
CCOc1ccccc1NC(=O)Nc1cccc(NC(C)=O)c1,.,-1%,-5%,.,-15%,0%
O=C(O)/C=C/C(=O)Nc1ccc(-n2nccc2C(F)(F)F)cc1,.,1%,9%,.,17µM*,-1%
COc1ccccc1/C=N/Nc1nncc2ccccc12,-21%,?,3.5µM*,10µM*,9.5µM*,?
COC(=O)c1ccsc1NC(=O)CN1CCN(c2ncccn2)CC1,.,-6%,-1%,.,-1%,14%
Clc1ccc2oc(-c3ccccn3)nc2c1,?,?,3.2µM*,16µM*,-21%[2.3 µM],2.5µM*
Cc1nc(C)c(-c2csc(Nc3ccc(N)cc3)n2)s1,.,4%,22%,.,11µM*,?
CC(=O)[C@H](CC(C)C)NC(=O)[C@@H](CC(C)C)NC(=O)[C@H](CC(C)C)NC(=O)OCc1ccccc1,2%,.,.,.,.,.
CN1/C(=C\C=C2/SC(=S)N(CC(=O)O)C2=O)C(C)(C)c2ccccc21,-16%,-5%,1%,-22%,17µM*,-6%
Nc1c(C(=O)Nc2cccc(F)c2)nnn1-c1ccc2c(c1)OCCO2,.,0.65µM*,0.32µM*,.,0.6µM*,0.1µM*
O=C(N/N=C1\CCc2ccccc21)c1ccc(O)cc1,-27%,4.6µM*,2.8µM*,18µM*,7.6µM*,2.8µM*
CCOc1ccccc1NC(=O)Nc1cccc(C(C)=O)c1,10%,14%,7%,-1%,24µM*,-2%
CC(C)(C)C(=O)COc1ccccc1[N+](=O)[O-],1%,0%,3%,9%,2%,10%
CC(C)n1cnc2c(Nc3ccc(C(=O)O)cc3)nc(Cl)nc21,.,?,18%,.,12µM*,?
CC(/C=N/NC(=O)c1ccncc1)=C\c1ccc(C(C)C)cc1,.,0%,2.8µM*,.,?,28%
SMILES,KinaseGlo FLuc,ELG1 genotox,Rab9 prom act,SMN2 splice enh,FLuc modulator,NPC1 promoter act
O=C(N/N=C/c1ccc[nH]1)c1c[nH]c2ccccc12,.,9%,-60%,.,15µM*,-45%
COc1cc(/C=C2\COC/C(=C\c3ccc(O)c(OC)c3)C2=O)ccc1O,.,-17%,-43%,.,17µM*,-11%
CCCCN(CCCC)CCCNC(=O)c1ccc2nc(N3CCCCC3)sc2c1,.,.,.,15%,4%,.
O=C(OCc1cc(=O)n2nc(C3CC3)sc2n1)c1cccc(NC(=O)c2ccccc2Cl)c1,.,.,.,.,-15%,.
Clc1ccc(-c2cn3c(n2)-c2ccccc2C3)cc1Cl,?,?,2.5µM*,1µM*,0.85µM*,3.5µM*
CCOc1ccc(S(=O)(=O)NCCc2cn3ccccc3n2)cc1,.,13%,3%,.,1%,-3%
COc1ccc(-c2cn3nc(N4CCCC(C(=O)NCc5ccc(Cl)cc5)C4)sc3n2)cc1 (stereo unspecified),.,.,.,.,12µM*,.
Cc1sc(=NC(=O)c2ccco2)n(C)c1-c1ccccc1,-10%,?,1.3µM*,2.2µM*,0.95µM*,0.89µM*
COC(=O)c1cccc(NC(=O)c2cccc(OC)c2)c1,?,.,.,?,12µM*,.
CC(C)(C)c1ccc(-c2cc(N)n[nH]2)cc1,-6%,3%,-5%,-12%,9.5µM*,0%
CCc1cccc(N(C(=O)c2csnn2)C(C(=O)NC2CCCCC2)c2ccncc2)c1 (stereo unspecified),.,-7%,-1%,.,0%,-1%
CC(C)(C)c1ccc(C(=O)NCc2nnc(SCC(=O)NC3CCCC3)o2)cc1,.,-1%,2%,.,?,2%
Fc1ccc(-c2csc(-c3ccncc3)n2)cc1,1%,-8%,17%,-9%,?,23%
Nc1nc(CSc2nc3ccccc3[nH]2)cs1,0%,12%,?,19%,?,?
O=[N+]([O-])c1ccc(-c2cn(-c3ccccc3F)c(=S)[nH]2)cc1,0%,10%,1.4µM*,14%,1%,?
O=[N+]([O-])c1ccc2oc(C(O)c3cccc(Cl)c3)cc2c1 (stereo unspecified),.,1%,-1%,.,0%,2%
COc1ccc(NC(=O)Nc2cc(NC(=O)Nc3ccc(OC)cc3)c(C)nc2C)cc1,1%,2%,-5%,20%,0%,-2%
CC(C)(C)c1ccc(C(=O)NC2CCS(=O)(=O)C2)cc1 (stereo unspecified),.,3%,20%,.,-15%,9%
N#C/C(=C\c1cccc(OCC(=O)O)c1)c1nc2ccccc2[nH]1,.,2%,13%,.,17µM*,-4%
CCOC(=O)/C=C/c1cnn(-c2ccccc2)c1,-4%,?,?,.,15µM*,?
CC1CCN(C(=O)c2ccc3c(c2)OCCO3)CC1,-2%,?,25%,?,?,26%
Nc1ccn([C@@H]2CC[C@H](CO)O2)c(=O)n1,-1%[17.1 µM],.,.,23%[20.6 µM],.,.
O=C(Nc1nc(-c2ccccc2)ns1)c1cccs1,2%,3%,?,13µM*,15µM*,?
Cc1ccc(S(=O)(=O)Nc2cc3c4c(c2)CCN4C(=O)CC3)cc1,.,10µM*,3%,.,-1%,-8%
O=C(Nc1cccc(NC(=O)c2cccs2)c1)c1ccc(Br)cc1,.,-7%,3%,.,?,-9%
COc1c(C)cc(Br)cc1C(=O)Nc1ccc(N2CCN(S(C)(=O)=O)CC2)cc1,-2%,6%,-1%[1.84 µM],0%,2%,-5%
Cc1ccccc1NC(=O)CSc1nc2ccccc2o1,-1%,4.1µM*,?,7%,3%,?
CCOC(=O)C1CCN(C(=O)c2cc3cc4ccc(C)cc4nc3o2)CC1,.,?,0.45µM*,.,?,0.89µM*
N#CC1(c2nc3ccccc3[nH]2)CC1c1ccc2c(c1)OCO2 (stereo unspecified),0%,3%,0%,11%,19µM*,1%
CSc1ccc(CNc2ccc(C)c(C)c2)cc1,2%,?,?,8%,15µM*,?
